The results in this text go back to PubChem BioAssay (NCI).

About 83,000 compounds went through this panel and 20% of them were active in at least one assay; those are over-represented in the sample as a whole.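 For each line, cells grew in 96-well plates with the test compound present at a single concentration for 48 hours.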 Unmarked numbers belong to inactive results. The source made the active and inactive calls. Rule for the calls: active = growth percent below 10; inactive = the rest.

Among the test systems are T-47D breast; BT-549 breast; MDA-MB-435 melanoma; SW-620 colon; MCF7 breast; HCT-116 colon; HCC-2998 colon; KM12 colon.
Holding throughout (assay): NCI-60 one-dose screen, 48 h (100 = growth as untreated, 0 = no growth, -100 = all killed)
Common to all, as to conditions: 10 µM unless noted

Regarding `COc1ccc2c(c1)c(-c1nonc1-c1cn(C)c3ccccc13)cn2C`, the growth is 33.5% in the assay on T-47D breast; 60.2% in the assay on BT-549 breast; 1.09% (active) in the assay on MDA-MB-435 melanoma; 24.5% in the assay with SW-620 colon; 24% with MCF7 breast; 26.6% in the assay with HCT-116 colon. Moreover, the values for the growth in the assay with HCC-2998 colon and in the assay with KM12 colon were 45.4% and 25.7%, respectively.
On to `COc1cc2c(cc1-c1c(C)noc1C)ncc1nc(C3CCC(F)(F)CC3)n([C@H](C)COC(F)F)c12`, for which the growth was 46% in the assay with T-47D breast; 61.9% in the assay on BT-549 breast; 36.8% with MDA-MB-435 melanoma; 57.3% with SW-620 colon; 18.7% in the assay with MCF7 breast; 33% in the assay on HCT-116 colon. The figures for the growth in the assay with HCC-2998 colon and with KM12 colon were 46.4% and 45.4%, respectively.
Consider `FC(F)(F)c1ccc(-c2cn3nc(-c4c[nH]c5ccc(Br)cc45)sc3n2)cc1`, for which the growth with T-47D breast was 67.6%; in the assay on BT-549 breast, 105%; in the assay with MDA-MB-435 melanoma, 100%; in the assay on SW-620 colon, 97.3%; in the assay on MCF7 breast, 74.9%; in the assay on HCT-116 colon it was 93.1%. For the same molecule, the results for the growth in the assay on HCC-2998 colon and with KM12 colon were 95.6% and 87.3%, respectively.
As to `CN(Cc1cc(Cl)cc(Cl)c1O)Cc1cc(Cl)cc(Cl)c1O`, the growth is 76.4% with T-47D breast; 86.4% with BT-549 breast; 68.2% in the assay on MDA-MB-435 melanoma; 73.2% in the assay with SW-620 colon; 67.6% in the assay with MCF7 breast; 58.9% in the assay with HCT-116 colon. In addition, the results for the growth in the assay with HCC-2998 colon and in the assay with KM12 colon were 83.5% and 74.8%, respectively.
`O=C1c2cc3c(cc2-c2c1c1ccc(F)cc1c(=O)n2CCCNCCO)OCO3`: the growth was -17.7% (active) in the assay on T-47D breast; -20% (active) in the assay with BT-549 breast; -71.5% (active) with MDA-MB-435 melanoma; -41.5% (active) with SW-620 colon; -65.5% (active) in the assay on MCF7 breast; -43.1% (active) with HCT-116 colon. For the same molecule, the figures for the growth in the assay on HCC-2998 colon and with KM12 colon were -65.7% (active) and -29.9% (active), respectively.
With `CCNc1ncnc2c1cnn2C1CCCO1` (stereo not given), the growth was 104% in the assay with T-47D breast; 105% with BT-549 breast; 103% in the assay with MDA-MB-435 melanoma; 100% in the assay with SW-620 colon; 102% with MCF7 breast; 100% with HCT-116 colon. Further, the growth is 109% in the assay with HCC-2998 colon and 99.1% in the assay on KM12 colon.
As to `Cn1cccc1-c1nc2c3c(ccc2[nH]1)C(=O)c1ccccc1C3=O`, the growth is -18.8% (active) with T-47D breast; 71.7% with BT-549 breast; 105% with MDA-MB-435 melanoma; 105% in the assay with SW-620 colon; 11.6% with MCF7 breast; 83.7% with HCT-116 colon. Further, the growth was 86.3% in the assay with HCC-2998 colon and 73.6% in the assay with KM12 colon.
As to `Cc1cc(N2CCN(c3ccnc4cc(Cl)ccc34)CC2)nc(N2CCOCC2)n1`, the growth in the assay on T-47D breast was 46.9%; in the assay on BT-549 breast it was 86%; in the assay with MDA-MB-435 melanoma, 88.7%; in the assay on SW-620 colon it was 101%; with MCF7 breast it was 75.1%; with HCT-116 colon, 70.3%. For the same molecule, the values for the growth in the assay with HCC-2998 colon and in the assay with KM12 colon were 89% and 85.6%, respectively.
With `Nc1nc2ncc(CCNc3ccc(C(=O)O)cc3)nc2c(=O)[nH]1`, the growth in the assay on T-47D breast was 115%; in the assay on BT-549 breast, 124%; in the assay on MDA-MB-435 melanoma it was 112%; in the assay on SW-620 colon, 110%; with MCF7 breast it was 110%; in the assay with HCT-116 colon, 104%. Moreover, the growth was 117% in the assay with HCC-2998 colon and 111% in the assay on KM12 colon.
In the case of `O=[N+]([O-])c1ccc(Nc2nc(NCCN3CCOCC3)ncc2[N+](=O)[O-])cc1`, the growth in the assay on T-47D breast is 100%; with BT-549 breast it was 89%; in the assay with MDA-MB-435 melanoma, 97.8%; in the assay on SW-620 colon, 89.1%; in the assay with MCF7 breast, 79.8%; in the assay with HCT-116 colon, 88.1%. Further, the growth with HCC-2998 colon is 93.4%; with KM12 colon, 99%.
Turning to `COC(=O)c1ccc(NC(=O)c2ccc(-c3cccc([N+](=O)[O-])c3)o2)cc1`, the growth was 96.4% in the assay on T-47D breast; 98.9% in the assay on BT-549 breast; 101% in the assay on MDA-MB-435 melanoma; 101% with SW-620 colon; 76.8% in the assay with MCF7 breast; 96% in the assay with HCT-116 colon. Besides, the growth in the assay on HCC-2998 colon and in the assay with KM12 colon was 102% throughout.
As for `O=C1Nc2cc(-c3ccc(O)cc3)ccc2/C1=C/c1ccc[nH]1`, the growth in the assay with T-47D breast was 0.283% (active); with BT-549 breast it was 16.9%; in the assay on MDA-MB-435 melanoma, 7.05% (active); in the assay with SW-620 colon, 14.1%; in the assay with MCF7 breast, 1.73% (active); in the assay with HCT-116 colon, 4.68% (active). For the same molecule, the growth in the assay on HCC-2998 colon was -13.9% (active); in the assay with KM12 colon, 2.31% (active).
Consider `COc1ccc(-c2nc3ccc(-c4nc5ccc(N6CCN(c7ccccc7)CC6)cc5[nH]4)cc3[nH]2)cc1OC`, for which the growth in the assay on T-47D breast is -36.4% (active); in the assay on BT-549 breast, 52.9%; in the assay with MDA-MB-435 melanoma it was -3.15% (active); with SW-620 colon, -32.7% (active); in the assay on MCF7 breast, -85.3% (active); in the assay with HCT-116 colon, -100% (active). In addition, the growth is -53.6% (active) with HCC-2998 colon and 4.37% (active) with KM12 colon.
With `Cc1ccc2c(C(C[N+](=O)[O-])c3ccccc3)c(-c3ccccc3)[nH]c2c1` (stereo not given), the growth is 16.5% [9.5 µM] in the assay with T-47D breast; 47.5% [9.5 µM] in the assay with BT-549 breast; -31% [9.5 µM] (active) with MDA-MB-435 melanoma; 13.7% [9.5 µM] in the assay on SW-620 colon; 15% [9.5 µM] with MCF7 breast; 24.4% [9.5 µM] in the assay with HCT-116 colon. For the same molecule, the growth is 54.9% [9.5 µM] in the assay on HCC-2998 colon and 18.4% [9.5 µM] in the assay with KM12 colon.
`C#CCOc1ccc2ncnc(N3CCC(NC(=O)CCl)CC3)c2c1`: the growth is 71% [8.25 µM] in the assay on T-47D breast; 64.2% [8.25 µM] in the assay on BT-549 breast; 68.1% [8.25 µM] in the assay with MDA-MB-435 melanoma; 55.8% [8.25 µM] in the assay on SW-620 colon; 51.9% [8.25 µM] in the assay with MCF7 breast; 56.5% [8.25 µM] with HCT-116 colon. Further, the values for the growth with HCC-2998 colon and with KM12 colon were 107% [8.25 µM] and 96.5% [8.25 µM], respectively.
